What all share (test): DAPPL (digital affinity profiling via proximity ligation, sequencing); 10 mM Tris-HCl pH 7.5, 50 mM NaCl, 1 mM DTT, 4% glycerol, room temperature, 30 min; GST-TFs on glutathione beads, 16-mer random dsDNA library, 0.1% formaldehyde crosslink after washing; high values mean tight binding
The target in one assay is T1, FLI1 (Homo sapiens, UniProt Q01543 1-452).
T1 sequence: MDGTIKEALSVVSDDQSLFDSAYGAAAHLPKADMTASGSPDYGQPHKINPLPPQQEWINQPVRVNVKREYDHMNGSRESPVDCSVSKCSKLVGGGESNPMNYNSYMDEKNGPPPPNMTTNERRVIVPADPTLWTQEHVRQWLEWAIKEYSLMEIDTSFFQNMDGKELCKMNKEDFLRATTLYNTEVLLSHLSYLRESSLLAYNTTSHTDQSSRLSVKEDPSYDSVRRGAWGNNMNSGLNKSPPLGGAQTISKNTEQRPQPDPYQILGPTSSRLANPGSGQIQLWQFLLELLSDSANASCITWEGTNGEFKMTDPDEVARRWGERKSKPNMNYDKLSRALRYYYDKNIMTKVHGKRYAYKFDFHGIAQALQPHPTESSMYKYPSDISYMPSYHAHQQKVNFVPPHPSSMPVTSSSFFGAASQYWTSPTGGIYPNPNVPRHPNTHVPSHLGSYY
The settings on record: protein: recombinant; tags: N-terminal GST; dsDNA, one strand shown. In outline: (§1)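 The binding signal reported is, for every hexamer, its read frequency for a factor over its read frequency for the tag-only sample. Reads came from pools of yeast-expressed, GST-fused human transcription factors on glutathione beads, barcoded with DNA and mixed with that sample, which were incubated with 200 nmole of a random double-stranded 16-mer DNA library in Tris/NaCl/DTT/glycerol buffer at room temperature for 30 min. After washing, the pools were crosslinked with 0.1% formaldehyde, proximity-ligated with BsaI/T4 ligase for 1 h at 37 °C, PCR-amplified and sequenced on an Illumina NextSeq500.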

The next assay concerns the target T2, ELK1 (Homo sapiens, UniProt P19419 1-428).
T2 sequence: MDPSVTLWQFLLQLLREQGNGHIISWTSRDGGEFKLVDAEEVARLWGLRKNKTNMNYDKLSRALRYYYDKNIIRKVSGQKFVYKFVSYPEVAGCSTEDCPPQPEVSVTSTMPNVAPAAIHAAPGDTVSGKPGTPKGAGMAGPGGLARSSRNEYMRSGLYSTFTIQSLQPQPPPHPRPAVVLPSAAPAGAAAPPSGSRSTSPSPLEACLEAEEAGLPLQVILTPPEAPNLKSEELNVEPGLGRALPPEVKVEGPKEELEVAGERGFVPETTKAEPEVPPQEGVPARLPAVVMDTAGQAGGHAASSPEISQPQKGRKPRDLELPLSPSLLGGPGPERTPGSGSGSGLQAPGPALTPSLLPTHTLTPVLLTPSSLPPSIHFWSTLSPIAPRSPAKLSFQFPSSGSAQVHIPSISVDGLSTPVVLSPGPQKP
Conditions: protein: recombinant; tags: N-terminal GST; dsDNA, one strand shown. The procedure, abridged:
as §1

The next assay has as its target T3, GABPA (Homo sapiens, UniProt Q06546 1-454).
T3 sequence: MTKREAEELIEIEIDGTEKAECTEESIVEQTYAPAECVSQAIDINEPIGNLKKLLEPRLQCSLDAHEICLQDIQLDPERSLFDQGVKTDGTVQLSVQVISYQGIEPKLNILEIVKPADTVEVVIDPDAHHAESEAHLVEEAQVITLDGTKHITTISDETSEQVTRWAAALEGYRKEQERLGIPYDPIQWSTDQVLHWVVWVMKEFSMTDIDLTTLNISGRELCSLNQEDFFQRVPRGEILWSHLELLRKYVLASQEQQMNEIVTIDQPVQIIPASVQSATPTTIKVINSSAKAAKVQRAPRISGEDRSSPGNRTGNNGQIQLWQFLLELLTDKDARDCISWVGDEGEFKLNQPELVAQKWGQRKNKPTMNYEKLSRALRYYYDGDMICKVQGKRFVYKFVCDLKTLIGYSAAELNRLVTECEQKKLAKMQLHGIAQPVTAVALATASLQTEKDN
Conditions: protein: recombinant; tags: N-terminal GST; dsDNA, one strand shown. The procedure, abridged:
as §1

The next assay deals with T4, ERG (Homo sapiens, UniProt P11308 1-479).
T4 sequence: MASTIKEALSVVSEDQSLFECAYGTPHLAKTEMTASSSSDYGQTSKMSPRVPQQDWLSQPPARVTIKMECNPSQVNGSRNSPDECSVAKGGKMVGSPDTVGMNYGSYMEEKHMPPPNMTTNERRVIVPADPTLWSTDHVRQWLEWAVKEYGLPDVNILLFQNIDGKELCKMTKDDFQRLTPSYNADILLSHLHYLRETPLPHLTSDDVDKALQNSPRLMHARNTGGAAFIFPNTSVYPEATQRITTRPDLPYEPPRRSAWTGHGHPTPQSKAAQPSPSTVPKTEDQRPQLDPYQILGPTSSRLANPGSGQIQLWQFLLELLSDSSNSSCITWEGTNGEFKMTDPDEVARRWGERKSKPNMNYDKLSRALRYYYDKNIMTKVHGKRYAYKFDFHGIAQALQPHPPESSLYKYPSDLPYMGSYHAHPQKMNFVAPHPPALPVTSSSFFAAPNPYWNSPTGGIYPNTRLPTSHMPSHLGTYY
Conditions: protein: recombinant; tags: N-terminal GST; dsDNA, one strand shown. In outline: as §1

The target in a further assay is ELF1 (Homo sapiens, UniProt P32519 1-619). Conditions: protein: recombinant; tags: N-terminal GST; dsDNA, one strand shown. In outline: as §1
The next assay concerns the target T5, EHF (Homo sapiens, UniProt Q9NZC4 1-300).
T5 sequence: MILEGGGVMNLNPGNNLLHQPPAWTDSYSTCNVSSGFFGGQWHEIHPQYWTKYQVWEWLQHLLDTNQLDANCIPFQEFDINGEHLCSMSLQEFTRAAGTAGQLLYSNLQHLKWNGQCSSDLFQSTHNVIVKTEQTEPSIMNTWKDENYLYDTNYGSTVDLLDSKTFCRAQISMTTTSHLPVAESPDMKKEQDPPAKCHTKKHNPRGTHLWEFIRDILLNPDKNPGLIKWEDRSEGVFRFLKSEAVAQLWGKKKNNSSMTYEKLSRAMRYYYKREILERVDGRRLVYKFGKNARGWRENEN
Conditions: protein: recombinant; tags: N-terminal GST; dsDNA, one strand shown. The procedure, abridged:
as §1

Another assay concerns the target SPI1 (Homo sapiens, UniProt P17947 1-270). Conditions: protein: recombinant; tags: N-terminal GST; dsDNA, one strand shown. In outline: as §1
For another assay, the target named is SPIB (Homo sapiens, UniProt Q01892 1-262). Conditions: protein: recombinant; tags: N-terminal GST; dsDNA, one strand shown. The procedure, abridged: as §1
Another assay concerns the target T6, ELK3 (Homo sapiens, UniProt P41970 1-407).
T6 sequence: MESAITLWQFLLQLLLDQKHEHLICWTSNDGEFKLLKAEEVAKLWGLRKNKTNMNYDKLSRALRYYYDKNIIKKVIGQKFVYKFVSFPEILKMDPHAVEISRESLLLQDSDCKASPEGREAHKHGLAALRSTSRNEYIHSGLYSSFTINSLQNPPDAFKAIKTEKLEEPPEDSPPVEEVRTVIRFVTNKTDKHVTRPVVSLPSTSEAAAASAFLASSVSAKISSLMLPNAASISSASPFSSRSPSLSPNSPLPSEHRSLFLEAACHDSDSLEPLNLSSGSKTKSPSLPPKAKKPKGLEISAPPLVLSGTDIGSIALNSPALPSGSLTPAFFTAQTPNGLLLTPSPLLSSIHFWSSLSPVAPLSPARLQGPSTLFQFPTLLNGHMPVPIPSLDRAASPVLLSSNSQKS
Conditions: protein: recombinant; tags: N-terminal GST; dsDNA, one strand shown. The procedure, abridged: as §1

In another assay the target is T7, FEV (Homo sapiens, UniProt Q99581 1-238).
T7 sequence: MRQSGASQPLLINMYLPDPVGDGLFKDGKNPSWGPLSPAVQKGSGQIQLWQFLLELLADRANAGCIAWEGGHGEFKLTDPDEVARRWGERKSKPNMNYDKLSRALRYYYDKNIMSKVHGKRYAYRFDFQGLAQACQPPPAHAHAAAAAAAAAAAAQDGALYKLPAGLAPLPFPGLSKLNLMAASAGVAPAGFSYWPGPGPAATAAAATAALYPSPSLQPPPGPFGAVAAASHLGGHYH
Conditions: protein: recombinant; tags: N-terminal GST; dsDNA, one strand shown. In outline: as §1

The target in a further assay is ETV5 (Homo sapiens, UniProt P41161 1-510). The settings on record: protein: recombinant; tags: N-terminal GST; dsDNA, one strand shown. The procedure, abridged: as §1
In the next assay the target is HSF1 (Homo sapiens, UniProt Q00613 1-529). Conditions: protein: recombinant; tags: N-terminal GST; chain copies: 3; dsDNA, one strand shown. The procedure, abridged: as §1
Another assay has as its target T8, SPIC (Homo sapiens, UniProt Q8N5J4 1-248).
T8 sequence: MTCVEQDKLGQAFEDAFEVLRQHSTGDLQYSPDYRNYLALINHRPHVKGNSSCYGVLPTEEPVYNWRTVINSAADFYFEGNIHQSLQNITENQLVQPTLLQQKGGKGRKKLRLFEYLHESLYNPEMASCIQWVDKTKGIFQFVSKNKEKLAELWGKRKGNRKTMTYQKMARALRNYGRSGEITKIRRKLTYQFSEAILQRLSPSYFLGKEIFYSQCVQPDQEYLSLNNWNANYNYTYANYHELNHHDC
Conditions: protein: recombinant; tags: N-terminal GST; dsDNA, one strand shown. The procedure, abridged:
as §1

A further assay addresses ELF4 (Homo sapiens, UniProt Q99607 1-663). The settings on record: protein: recombinant; tags: N-terminal GST; dsDNA, one strand shown. In outline: as §1
For another assay, the target named is T9, ELK4 (Homo sapiens, UniProt P28324-2 1-405).
T9 sequence: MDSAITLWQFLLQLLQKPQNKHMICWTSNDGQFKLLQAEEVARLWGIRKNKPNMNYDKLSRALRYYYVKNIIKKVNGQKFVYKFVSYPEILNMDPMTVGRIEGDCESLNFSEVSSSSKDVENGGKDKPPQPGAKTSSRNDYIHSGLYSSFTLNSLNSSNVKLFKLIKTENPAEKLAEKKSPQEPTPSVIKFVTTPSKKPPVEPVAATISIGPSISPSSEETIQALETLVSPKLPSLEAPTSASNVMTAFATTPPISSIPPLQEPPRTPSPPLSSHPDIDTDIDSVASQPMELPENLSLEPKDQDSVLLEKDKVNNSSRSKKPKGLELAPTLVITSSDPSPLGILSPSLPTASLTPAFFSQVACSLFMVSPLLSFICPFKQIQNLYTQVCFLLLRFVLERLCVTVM
Conditions: protein: recombinant; tags: N-terminal GST; dsDNA, one strand shown. In outline: as §1

Another assay has as its target T10, ETV2 (Homo sapiens, UniProt O00321 1-342).
T10 sequence: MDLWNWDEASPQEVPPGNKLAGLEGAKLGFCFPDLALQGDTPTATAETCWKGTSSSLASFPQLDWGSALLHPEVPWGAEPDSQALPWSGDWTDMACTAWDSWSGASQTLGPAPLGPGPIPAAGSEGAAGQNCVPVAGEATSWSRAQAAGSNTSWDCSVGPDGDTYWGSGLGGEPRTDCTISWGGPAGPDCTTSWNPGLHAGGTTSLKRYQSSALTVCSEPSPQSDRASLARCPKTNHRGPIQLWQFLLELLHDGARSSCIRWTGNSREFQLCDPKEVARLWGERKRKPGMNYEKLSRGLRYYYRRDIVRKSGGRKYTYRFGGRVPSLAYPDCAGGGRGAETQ
Conditions: protein: recombinant; tags: N-terminal GST; dsDNA, one strand shown. In outline:
as §1

The target in a further assay is CRX (Homo sapiens, UniProt O43186 1-299). The settings on record: protein: recombinant; tags: N-terminal GST; dsDNA, one strand shown. The procedure, abridged: as §1
The target of the next assay is ETV1 (Homo sapiens, UniProt P50549 1-477). Conditions: protein: recombinant; tags: N-terminal GST; dsDNA, one strand shown. In outline: as §1
Chain of ETV1 (P50549 whole entry): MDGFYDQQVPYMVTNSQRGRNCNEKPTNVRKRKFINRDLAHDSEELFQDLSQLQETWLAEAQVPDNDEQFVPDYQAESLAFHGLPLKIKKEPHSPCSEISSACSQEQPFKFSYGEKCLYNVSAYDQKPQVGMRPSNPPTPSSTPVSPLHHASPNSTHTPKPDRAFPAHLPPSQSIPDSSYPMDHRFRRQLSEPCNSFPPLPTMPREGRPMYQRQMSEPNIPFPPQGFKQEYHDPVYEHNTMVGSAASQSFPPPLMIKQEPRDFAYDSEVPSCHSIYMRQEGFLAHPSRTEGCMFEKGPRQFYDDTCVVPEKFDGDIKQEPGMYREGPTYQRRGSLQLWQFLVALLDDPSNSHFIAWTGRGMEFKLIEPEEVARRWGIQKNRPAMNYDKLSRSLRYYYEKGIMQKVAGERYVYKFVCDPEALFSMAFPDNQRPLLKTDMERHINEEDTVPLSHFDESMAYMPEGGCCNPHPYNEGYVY

Chain of ELF1 (P32519 whole entry): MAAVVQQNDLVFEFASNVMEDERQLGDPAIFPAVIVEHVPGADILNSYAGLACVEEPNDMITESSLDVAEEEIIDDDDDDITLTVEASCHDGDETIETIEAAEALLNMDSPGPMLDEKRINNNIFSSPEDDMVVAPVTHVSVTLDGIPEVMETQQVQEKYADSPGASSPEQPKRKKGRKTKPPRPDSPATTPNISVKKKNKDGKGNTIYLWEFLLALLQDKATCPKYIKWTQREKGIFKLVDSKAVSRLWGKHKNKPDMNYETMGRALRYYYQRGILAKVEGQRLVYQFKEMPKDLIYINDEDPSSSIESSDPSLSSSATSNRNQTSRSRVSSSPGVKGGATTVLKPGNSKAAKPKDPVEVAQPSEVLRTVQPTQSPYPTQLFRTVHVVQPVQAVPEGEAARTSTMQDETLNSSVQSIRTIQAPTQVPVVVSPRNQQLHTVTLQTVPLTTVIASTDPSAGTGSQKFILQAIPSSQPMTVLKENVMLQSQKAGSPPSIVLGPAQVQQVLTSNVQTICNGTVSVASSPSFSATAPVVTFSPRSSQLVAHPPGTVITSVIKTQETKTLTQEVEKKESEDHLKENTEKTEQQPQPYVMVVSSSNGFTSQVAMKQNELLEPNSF
Chain of SPIB (Q01892 whole entry): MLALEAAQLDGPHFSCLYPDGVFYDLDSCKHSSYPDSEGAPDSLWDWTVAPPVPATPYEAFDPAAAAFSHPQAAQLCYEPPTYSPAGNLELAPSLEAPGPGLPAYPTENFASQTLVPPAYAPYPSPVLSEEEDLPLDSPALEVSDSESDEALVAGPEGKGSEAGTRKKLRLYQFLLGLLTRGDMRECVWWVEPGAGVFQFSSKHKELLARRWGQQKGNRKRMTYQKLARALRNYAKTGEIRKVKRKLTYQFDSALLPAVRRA
Chain of ELF4 (Q99607 whole entry): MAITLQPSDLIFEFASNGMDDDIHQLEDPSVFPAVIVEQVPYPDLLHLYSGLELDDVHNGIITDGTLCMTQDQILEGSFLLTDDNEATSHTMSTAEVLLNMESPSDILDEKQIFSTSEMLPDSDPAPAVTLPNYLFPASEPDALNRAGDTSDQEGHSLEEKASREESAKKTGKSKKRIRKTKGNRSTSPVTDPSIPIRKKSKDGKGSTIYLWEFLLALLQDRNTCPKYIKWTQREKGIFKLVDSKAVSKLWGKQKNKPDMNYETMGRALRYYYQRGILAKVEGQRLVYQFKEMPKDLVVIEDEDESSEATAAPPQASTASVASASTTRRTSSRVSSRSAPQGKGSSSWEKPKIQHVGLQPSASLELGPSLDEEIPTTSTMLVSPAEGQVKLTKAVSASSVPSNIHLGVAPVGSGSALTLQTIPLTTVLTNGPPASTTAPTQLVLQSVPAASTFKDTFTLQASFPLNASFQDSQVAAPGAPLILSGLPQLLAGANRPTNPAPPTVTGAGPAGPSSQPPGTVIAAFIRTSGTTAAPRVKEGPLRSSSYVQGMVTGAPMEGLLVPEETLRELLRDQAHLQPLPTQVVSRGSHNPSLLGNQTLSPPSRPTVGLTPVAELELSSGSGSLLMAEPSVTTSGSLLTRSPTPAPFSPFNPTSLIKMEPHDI
Chain of ETV5 (P41161 whole entry): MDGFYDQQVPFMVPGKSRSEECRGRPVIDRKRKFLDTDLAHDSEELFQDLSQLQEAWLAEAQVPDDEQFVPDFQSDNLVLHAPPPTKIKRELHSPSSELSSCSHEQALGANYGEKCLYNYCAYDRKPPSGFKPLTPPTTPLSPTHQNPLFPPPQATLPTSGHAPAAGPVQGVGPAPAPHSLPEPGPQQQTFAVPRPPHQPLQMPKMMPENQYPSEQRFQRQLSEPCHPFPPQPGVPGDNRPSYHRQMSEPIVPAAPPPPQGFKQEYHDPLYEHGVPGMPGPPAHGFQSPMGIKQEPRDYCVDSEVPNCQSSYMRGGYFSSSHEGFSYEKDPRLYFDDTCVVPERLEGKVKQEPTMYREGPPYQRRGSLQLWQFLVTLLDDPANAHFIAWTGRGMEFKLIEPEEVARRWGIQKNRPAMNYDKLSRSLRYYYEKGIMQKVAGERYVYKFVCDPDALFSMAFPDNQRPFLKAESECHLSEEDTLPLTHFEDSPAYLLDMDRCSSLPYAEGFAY
Chain of CRX (O43186 whole entry): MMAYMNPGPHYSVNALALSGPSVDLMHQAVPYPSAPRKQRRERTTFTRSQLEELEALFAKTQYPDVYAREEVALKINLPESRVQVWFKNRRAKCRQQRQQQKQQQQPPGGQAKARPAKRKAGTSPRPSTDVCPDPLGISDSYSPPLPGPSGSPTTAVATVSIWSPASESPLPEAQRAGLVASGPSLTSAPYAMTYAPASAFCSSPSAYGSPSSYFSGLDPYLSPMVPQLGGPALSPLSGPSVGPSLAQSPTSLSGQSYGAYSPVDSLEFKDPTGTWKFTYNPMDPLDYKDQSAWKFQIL
Chain of HSF1 (Q00613 whole entry): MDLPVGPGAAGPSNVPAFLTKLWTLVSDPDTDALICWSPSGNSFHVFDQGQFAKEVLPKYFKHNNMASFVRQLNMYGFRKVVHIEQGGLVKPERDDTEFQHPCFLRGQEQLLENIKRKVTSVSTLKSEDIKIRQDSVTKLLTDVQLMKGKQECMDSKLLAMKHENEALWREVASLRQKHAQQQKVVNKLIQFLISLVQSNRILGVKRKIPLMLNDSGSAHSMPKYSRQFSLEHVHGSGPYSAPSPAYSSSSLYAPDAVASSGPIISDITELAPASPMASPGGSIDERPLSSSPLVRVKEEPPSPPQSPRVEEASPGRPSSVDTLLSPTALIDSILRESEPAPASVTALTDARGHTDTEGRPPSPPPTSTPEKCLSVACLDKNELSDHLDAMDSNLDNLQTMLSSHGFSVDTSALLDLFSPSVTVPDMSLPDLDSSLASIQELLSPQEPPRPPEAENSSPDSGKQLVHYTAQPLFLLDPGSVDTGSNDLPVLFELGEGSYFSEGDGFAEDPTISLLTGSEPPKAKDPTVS

Consider TAAGCC, for which the binding signal is 1.15 fold enrichment (6-mer frequency, TF over GST control) with FLI1; 1.12 fold enrichment (6-mer frequency, TF over GST control) in the assay with ELK1; 1.19 fold enrichment (6-mer frequency, TF over GST control) with GABPA; 1.13 fold enrichment (6-mer frequency, TF over GST control) with ERG; 1.16 fold enrichment (6-mer frequency, TF over GST control) in the assay with ELF1; 1.08 fold enrichment (6-mer frequency, TF over GST control) with EHF. In addition, the binding signal with SPI1 was 1.08 fold enrichment (6-mer frequency, TF over GST control); with SPIB, 1.19 fold enrichment (6-mer frequency, TF over GST control); with ELK3, 1.06 fold enrichment (6-mer frequency, TF over GST control); with FEV, 1.15 fold enrichment (6-mer frequency, TF over GST control); with ETV5, 1.12 fold enrichment (6-mer frequency, TF over GST control); with HSF1 it was 2.07 fold enrichment (6-mer frequency, TF over GST control). For the same sequence, the binding signal with SPIC was 1.15 fold enrichment (6-mer frequency, TF over GST control); in the assay with ELF4 it was 1.19 fold enrichment (6-mer frequency, TF over GST control); with ELK4, 1.15 fold enrichment (6-mer frequency, TF over GST control); in the assay with ETV2, 1.09 fold enrichment (6-mer frequency, TF over GST control); in the assay with CRX, 3.55 fold enrichment (6-mer frequency, TF over GST control); with ETV1, 1.14 fold enrichment (6-mer frequency, TF over GST control).
